Assay results published in article PMC4336329 (PLoS ONE, 2015).
Among all 310,000 compounds or so, about 14,000 (4.5%) showed an effect of 50% or more. Effects have a minus sign here. For the sample, strong results were picked, then their nearest neighbours and some compounds at random.

Each compound was assayed against human ether-à-go-go-related gene (hERG) potassium channel (human, UniProt Q12809) (assay: primary screen, population patch clamp on CHO cells stably expressing hERG; higher = less effect of the substance).
Chain of human ether-à-go-go-related gene (hERG) potassium channel (Q12809 whole entry, looked up): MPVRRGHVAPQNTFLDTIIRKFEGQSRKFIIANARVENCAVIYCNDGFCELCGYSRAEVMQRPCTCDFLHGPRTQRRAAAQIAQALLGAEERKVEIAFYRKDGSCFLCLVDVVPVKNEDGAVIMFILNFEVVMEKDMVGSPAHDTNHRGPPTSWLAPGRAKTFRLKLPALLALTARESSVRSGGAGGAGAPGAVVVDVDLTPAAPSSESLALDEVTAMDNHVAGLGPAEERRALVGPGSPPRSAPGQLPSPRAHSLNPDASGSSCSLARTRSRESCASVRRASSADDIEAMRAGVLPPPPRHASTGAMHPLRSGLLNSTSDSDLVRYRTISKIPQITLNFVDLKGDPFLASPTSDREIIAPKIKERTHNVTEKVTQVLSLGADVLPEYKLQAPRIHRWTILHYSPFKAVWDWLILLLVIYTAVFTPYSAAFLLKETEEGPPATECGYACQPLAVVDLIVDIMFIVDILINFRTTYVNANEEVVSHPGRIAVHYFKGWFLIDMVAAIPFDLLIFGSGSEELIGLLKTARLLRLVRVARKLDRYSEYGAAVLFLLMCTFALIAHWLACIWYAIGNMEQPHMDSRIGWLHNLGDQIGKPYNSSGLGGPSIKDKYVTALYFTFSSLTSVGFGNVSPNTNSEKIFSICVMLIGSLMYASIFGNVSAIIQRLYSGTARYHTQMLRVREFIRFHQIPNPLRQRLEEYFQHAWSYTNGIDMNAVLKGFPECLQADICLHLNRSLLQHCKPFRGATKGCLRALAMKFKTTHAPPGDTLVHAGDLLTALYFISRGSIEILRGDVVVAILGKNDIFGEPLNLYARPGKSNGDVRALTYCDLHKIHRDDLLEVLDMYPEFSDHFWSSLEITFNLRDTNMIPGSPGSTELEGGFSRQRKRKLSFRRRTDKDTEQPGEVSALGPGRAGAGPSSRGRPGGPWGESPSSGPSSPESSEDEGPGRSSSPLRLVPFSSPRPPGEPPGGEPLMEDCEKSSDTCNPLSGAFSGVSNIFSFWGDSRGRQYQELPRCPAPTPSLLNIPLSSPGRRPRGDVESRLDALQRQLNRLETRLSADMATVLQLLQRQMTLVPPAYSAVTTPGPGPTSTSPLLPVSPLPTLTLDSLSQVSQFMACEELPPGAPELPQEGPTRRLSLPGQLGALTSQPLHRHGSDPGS
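Also: peak tail current of the secondary pulse compared with the same well before compound.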

| SMILES | hERG current change (%, negative = inhibition) at 10uM |
| --- | --- |
| CCc1ccccc1N1C(=O)C2CC=CCC2C1=O (stereo not shown) | -6.41% |
| CN(Cc1ccc(Br)cc1)C(=O)CCN1C(=O)c2cccc([N+](=O)[O-])c2C1=O | 21.8% |
| CCOc1cc(/C=N/NC(=O)NN(C)c2ncc(C(F)(F)F)cc2Cl)ccc1O | -54.3% |
| O=C(NCCCn1ccnc1)/C(=C\c1cccs1)NC(=O)c1cccs1 | -62% |
| CC(=O)OC[C@H]1O[C@@H](n2ccc(=O)[nH]c2=S)C(OC(C)=O)C1OC(C)=O (stereo partly shown) | -4.01% |
| COc1ccccc1OCCOCCOc1c(C)cc(C)cc1Br | 8.26% |
| O=C(NCCc1ccccc1)/C(=C\c1ccc([N+](=O)[O-])cc1)NC(=O)c1ccc(Br)cc1 | -37.8% |
| CN1CCN(C(CNC(=O)Nc2ccc(Cl)cc2)c2ccc(F)cc2)CC1 (stereo not shown) | -56.3% |
| CS(=O)(=O)N1CCN(C/C=C/c2ccccc2)CC1 | 7.98% |
| [2H]C([2H])(CCOS(N)(=O)=O)c1ccccc1 | 11.1% |
| Cc1csc(NC(=O)CCC(=O)N(CC(=O)NC2CCCC2)c2ccccc2)n1 | -3.43% |
| CCOC(=O)C1CCN(C(=S)NC2CCCC2)CC1 | 0.997% |
| O=C(COC(=O)c1ccc(Sc2ccccc2)c([N+](=O)[O-])c1)NC1CCS(=O)(=O)C1 (stereo not shown) | -83.3% |
| CCn1c(N2CCN(Cc3ccc([N+](=O)[O-])cc3)CC2)nc2ccccc21.Cl | -74.7% |
| O=C(Cn1cnc2ccccc2c1=O)N1CCN(Cc2ccc3c(c2)OCO3)CC1 | -14% |
| Nc1sc(-c2ccccc2)cc1C(=O)N/N=C/c1ccc(Cl)cc1 | 18.1% |
| c1ccc(Cn2cc(CN3CCCCO3)c(-c3ccc4c(c3)OCO4)n2)cc1 | -1.3% |
| COc1cccc(CNC(=O)C2CSC3(C)CCC(=O)N23)c1 (stereo not shown) | 6.82% |
| N#C/C(=C\c1ccc(OC(F)F)cc1)C(=O)N1CCCCC1 | -21.8% |
| O=C(/C=C/c1ccc([N+](=O)[O-])cc1)N1CCN(S(=O)(=O)c2ccccc2)CC1 | -34.1% |
| Cc1ccccc1NC(=O)Cn1c(CCC(=O)O)ccc1-c1cccs1 | 15.4% |
| CCCCCn1cc(C(=O)C(=O)N2CCOCC2)c2ccccc21 | -26.3% |

| SMILES | hERG current change (%, negative = inhibition) at 10uM |
| --- | --- |
| COc1ccc(Nc2nc(-c3sc(N)nc3C)cs2)cc1 | 8.32% |
| Cc1nc2scc(C)n2c(=O)c1S(=O)(=O)NCC1CCN(Cc2ccc(Cl)cc2)CC1 | -50.1% |
| Cc1ccc(C(=O)N[C@@H](C)CN2C3=NC[C@H](C(C)C)N3C[C@H]2Cc2ccc(O)cc2)cc1Br | -77.7% |
| CCOC(=O)C1CCN(C(=O)COc2ccc(Br)cc2Br)CC1 | -51.8% |
| CCCc1[nH]n(-c2ccc([N+](=O)[O-])cc2)c(=O)c1C=NCCc1c[nH]c2ccccc12 | 8.42% |
| Cc1cccc(NS(=O)(=O)c2ccc(C(=O)NCCCN3CCCC3=O)cc2)c1C | 4.04% |
| CC(C)=CCN1CCN(Cc2cc(F)ccc2-n2nc(C)cc2C)CC1CCO (stereo not shown) | -25% |
| CCOC(=O)C1CCN(C(=O)COc2ccc(Cl)cc2C)CC1 | -46.1% |
| CCN1CCN(c2ccc(S(=O)(=O)N3CCCCC3)cc2NC(=O)c2cc3ccccc3o2)CC1 | -53.7% |
| CNCC(O)C(O)C(O)C(O)CO (stereo not shown) | -0.427% |
| COc1ccc(C(CNC(=O)Nc2ccc(Cl)cc2)N2CCN(C)CC2)cc1 (stereo not shown) | -24.5% |
| CS(=O)(=O)O.Cc1cccc2c1Sc1ccc(Cl)cc1CC2N1CCNCC1.O (stereo not shown) | 5.75% |
| OCCC1CN(Cc2cccn2-c2cccnc2)CCN1Cc1ccccc1 (stereo not shown) | -42.4% |
| Br.CCCCCCCCCCn1ccc(=N)cc1 | -72.9% |
| Cc1ccccc1N(CC(=O)NCC1CCCO1)C(=O)C1(C)CC(=O)N=C2C=CC=CN21 (stereo not shown) | -1.4% |
| Cc1noc(C)c1COC(=O)CCN1c2ccccc2Sc2ccccc21 | 7.54% |
| Cl.OC(COc1c(F)cc(Br)cc1F)CN1CCOCC1 (stereo not shown) | 2.28% |
| COc1ccc(C(=O)NC(Nc2ccc(C)cc2)C(Cl)(Cl)Cl)cc1 (stereo not shown) | -0.867% |
| CCCCn1cnc2c([nH]c3ccccc32)c1=O | 15.7% |
| COc1cc2c(cc1OC)C(c1ccccc1F)OC(=O)C2 (stereo not shown) | 6.96% |
| Cc1ccc(NC(=O)CCN2CCN(C)CC2)cc1.Cl | 10.6% |
